# NPR1 activator: GC-A (human) enzyme activation; P16066; HEK293 GC-A cells, cGMP TR-FRET, EC30 ANP; 0% at EC30 ANP, 100% saturating ANP; activation, % at 10 µM; 0.14% of 370,000 active; AID 1671463; in the data active means activation above about 40%
# MsrA act: activators of bovine methionine sulfoxide reductase A | purified bovine MsrA, absorbance read-out | 0.3% of 360,000 active | activation, % at 10.6 µM; in the data active means activation above about 7.5%;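 further: 0% = vehicle and 100% = reference activator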
# MsrA inh: bovine MsrA inhibition; AID 651718; inhibition, % at 15.5 µM; purified bovine MsrA, absorbance read-out; 0.75% of 360,000 active;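 further: 0% = vehicle wells with enzyme and 100% = reference inhibitor wells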
# GC-B act: GC-B (human) receptor activation. activation, % at 10 µM. 0.11% of 370,000 active. HEK293-GC-B cells, CNP EC30, cGMP TR-FRET; 0% at EC30 CNP, 100% saturating CNP. P20594;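 active means activation at 10 µM reaching about 35% in either raw or pattern-adjusted values, limit read from the data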
# MsrA inh confirm: confirmation of bovine MsrA inhibitors | 41% of 2,300 active | shares compounds with MsrA inh | purified bovine MsrA, absorbance read-out | inhibition, % at 15.5 µM;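 further: coupled to thioredoxin reductase with NADPH and selenocystamine and DMSO as substrate; 0% = vehicle only and 100% = full effect of reference inhibitor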
# An asterisk follows results filed as active; . = no result shown. In the library only some 1.2% were active in any assay of this set; here they are far more common. Unless noted, no stated cut-off is given here; in the data, active means inhibition above about 4.5%; inactive means the rest.
SMILES,NPR1 activator,MsrA act,MsrA inh,GC-B act,MsrA inh confirm
C=Cc1ccc(C(=O)N2CCC(n3nnc4ncccc43)CC2)cc1,-2.5,.,.,-4.4,.
N#Cc1ccc(NC(=O)OC2CCC23CCC(c2ccccc2)CC3)cc1 (configuration not stated),0.7,.,.,-5.2,.
COc1cc2c(cc1C=O)OC(C)C2 (configuration not stated),-0.5,-3.8,1.0,-7.3,.
Cc1c(/C=N/Nc2ccc(F)cc2)c(O)n(C)c(=O)c1C#N,2.0,-15.1,6.4*,3.8,6.7*
Cc1cc(=O)[nH]c(N/N=C/c2sccc2C)n1,-3.6,-4.2,4.8*,-6.1,5.3*
CN1CC(O)([C@H](Cc2ccccc2)NC(=O)OC(C)(C)C)OCC1C(=O)NCc1cccc2ccccc12 (some centres not stated),-3.1,.,.,-0.9,.
CCN1CCN(c2nc(Nc3ccccc3)nc(N)c2[N+](=O)[O-])CC1,7.0,2.1,4.8*,-4.0,3.5
CCN1CCN(c2nc3ccccc3nc2NS(=O)(=O)c2ccc(NC(C)=O)cc2)CC1,-1.1,-11.9,4.7*,-2.0,2.2
COc1ccc(/C=C(\C)C(=O)c2c(C)cc(C)[nH]c2=O)cc1,1.1,-3.9,2.7,1.8,.
COc1cccc(C2CC=C(C(=O)O)CN2S(=O)(=O)c2ccc(C)cc2)c1 (configuration not stated),1.9,.,.,10.4,.
Nc1ccc(-c2nc3c(Cl)c(N)ccc3[nH]2)cc1,-10.8,-10.1,5.3*,-9.5,4.4
O=C(Nc1cccc(C(=O)O)c1)/C(=C\C=C\c1ccccc1)NC(=O)c1ccccc1,-5.1,-5.0,8.4*,-6.1,5.5*
C=CCn1c(=O)n2ncnc2c2c3c(sc21)CCCC3,17.3,-3.9,.,1.1,.
Nc1ccc(NC(=O)c2ccc(C(=O)Nc3ccc(N)cc3)cc2)cc1,0.6,-2.0,0.9,3.3,.
COC(=O)C1=C(C)N(Cc2ccc(C(F)(F)F)cc2)C(=NCc2ccccc2)NC1c1ccc(C(F)(F)F)cc1 (configuration not stated),-21.1,.,-0.6,-17.6,.
CNC(=O)c1cc2cc(OC)ccc2oc1=O,-1.5,-4.2,.,1.1,.
COC(=O)C[C@H]1CC[C@@H]2[C@H](COc3ccc(NC(=O)NCc4ccccc4)cc3C(=O)N2C)O1,-4.5,.,.,5.3,.
O=S(=O)(Nc1ccc2cn[nH]c2c1)c1cc(Br)ccc1Br,-5.5,-3.4,6.2*,-3.1,3.4
NCCC(=O)Nc1ccc(Cl)cc1C(=O)c1ccc[nH]1,-6.0,.,.,-14.1,.
CC(=O)N=Cc1c(C)c(C#N)c(=O)n(C)c1O,-0.4,-3.3,3.5,1.0,.
CCOC(=O)C1=CCN(S(=O)(=O)c2ccc([N+](=O)[O-])cc2)C1c1ccc(C)cc1 (configuration not stated),-11.1,.,-0.1,-8.9,.
O=C(O)c1ccc(/C=N/Nc2ccc(C(F)(F)F)cn2)cc1,8.1,-8.5,7.0*,-6.3,6.3*
Cc1ccnc(Nc2nc(-c3ccccc3)cs2)c1,6.4,-2.7,0.7,-0.7,.
O=C(O)CC1S/C(=N/N=C/C=C/c2ccccc2[N+](=O)[O-])NC1=O (configuration not stated),4.6,-4.4,6.2*,1.6,6.3*
COc1ccccc1/C=C/C=N/NC(=O)c1ccc(=O)n(C)c1,-7.5,-11.6,8.1*,-5.1,6.9*
SMILES,NPR1 activator,MsrA act,MsrA inh,GC-B act,MsrA inh confirm
c1ccc(-c2nc(N3CCOCC3)sc2-c2ccccc2)cc1,-13.0,-1.1,0.5,-5.3,.
COc1cc(/C=N/Nc2nc3ccccc3[nH]2)ccc1O,-11.0,-4.1,4.9*,-12.6,3.4
O=C(O)c1cccc(NC2=C(Cl)C(=O)c3ccccc3C2=O)c1,-2.1,-10.3,4.9*,-0.9,0.6
COc1ccc(O)c(/C=N/Nc2nc3ccccc3[nH]2)c1,-8.7,-2.2,5.8*,-5.3,4.2
O=C(/C=C/c1ccc(O)c(O)c1)OC1C(O)CC(OC(=O)/C=C/c2ccc(O)c(O)c2)(C(=O)O)CC1O (configuration not stated),-1.3,-1.9,5.7*,2.2,1.7
CCOc1ccc(/C=C(\C)C(=O)c2c(C)cc(C)[nH]c2=O)cc1,-1.2,-4.2,6.2*,3.4,3.3
O=C(O)c1cc2c(ccc3ccccc32)oc1=O,-6.4,-5.6,1.6,-7.1,.
CNC1=C(N(C(C)=O)c2ccc(Br)cc2)C(=O)c2ccccc2C1=O,-5.3,4.1,36.4*,-2.7,5.5*
O=Cc1ccc(-c2cccc(C(=O)O)c2)o1,-0.2,-3.0,4.7*,-0.3,2.3
Cn1cc(-c2ccccc2C(=O)O)c(=O)c2cc(Cl)ccc21,1.1,-2.8,4.9*,9.0,1.7
CCC(=O)/C=C1/Sc2ccc(OC)cc2N1CCO,2.0,-5.3,4.2,3.2,.
Cc1nnc(N/N=C/c2ccc(-c3ccc(Br)cc3)o2)n1N,20.2,1.5,2.1,-7.4,.
CC(CCN1CCC(C(O)(c2ccccc2)c2ccccc2)CC1)Oc1ccc(C#N)c(F)c1 (configuration not stated),-20.4,.,.,-15.0,.
O=C(N/N=C/C(Cl)=C/c1ccccc1)c1ccco1,-4.3,-6.8,8.5*,-10.0,6.6*
O=C(CSc1nnc(-c2cccnc2)n1-c1ccc(Cl)cc1)c1ccc2ccccc2c1,-1.2,.,.,-6.9,.
Cc1cccn2c(=O)nc(SCC(=O)N3CC(C)OC(C)C3)nc12 (configuration not stated),2.6,-5.0,5.5*,0.0,1.6
O=C(NCC(c1ccccc1)c1ccccc1)[C@H](Cc1ccccc1)NC1(C(=O)NC2CCCCC2)CCCC1,-9.7,.,.,-8.6,.
CCOc1ccc(C(O)c2nccn2Cc2ccccc2)cc1 (configuration not stated),10.8,-7.8,8.8*,8.3,4.5
O=[N+]([O-])c1cc(-c2ccc(/C=N/n3cnnc3)o2)ccc1Cl,-11.1,-1.8,-0.1,-9.3,.
COc1ccc(/C=C2/SC(=O)N(CCNC(=O)C3CCCN3C(=O)c3cccs3)C2=O)cc1 (configuration not stated),0.2,-4.5,5.6*,-2.1,4.1
C[C@@H]1CN([C@@H](C)CN(C)C)C(=O)c2cc(NC(=O)Nc3ccccc3)ccc2O[C@@H](C)CCCCO[C@H]1CN(C)S(=O)(=O)c1ccc(F)cc1,0.9,.,.,0.7,.
Nc1ccc2nc(-c3ccc(Cl)cc3)[nH]c2c1,8.6,-1.4,1.8,-2.3,.
Cc1ccc(C(=O)N/N=C\c2cccn2C)cn1,-5.2,-11.3,7.8*,-1.1,4.7*
C[C@H]1[C@@H](OC(=O)N2CCCC2)CC[C@@]23CCCN2C(=O)CCC[C@@H]13,0.2,.,.,-3.7,.
CCCCCCCCNS(=O)(=O)/C=C/c1ccc(OC)cc1CNC(=O)OC(C)(C)C,-4.7,.,.,-7.3,.
CN(C)/C=N/c1nc2nccc(-c3ccc(F)cc3)n2n1,1.0,-2.6,1.6,8.5,.
O=C(NCc1ccc(Cl)cc1)c1cc(-c2ccco2)on1,-0.1,-3.2,1.7,0.0,.
COc1cc(-c2coc3c(C(=O)NCc4ccc(OC)c(OC)c4)cccc23)ccc1O,0.7,-0.7,1.1,3.2,.
CC(=C/c1ccco1)/C=N/NC(=O)c1nnn(-c2nonc2N)c1CN(C)C,-0.4,-5.1,7.7*,2.7,5.4*
O=C(N/N=C/C=C/c1ccc2c(c1)OCO2)C(O)c1ccccc1 (configuration not stated),0.4,-7.4,6.7*,-0.6,4.8*
